# Vaccinia mCherry: vaccinia inhibition (mCherry reporter); Vaccinia virus mCherry reporter infection, fluorescence; Potency, µM (highest dose often 36.5 µM), without a hit: at the highest dose activity change, negative = inhibition, actives largely listed as inhibitors; 310,000 compounds, 0.63% hits; calls by dose curve; tested in A549 cells; also: potency is read from the fitted curve at half-maximal effect; nearly all actives have a fitted effect of over 35% in size
# Marburg entry inh: blocks Marburg virus binding to or entry into cells; Marburg virus pseudotyped entry inhibition, cell reporter; Potency, µM (top dose mostly 37.8 µM), inactives show top-dose activity change, negative = inhibition, most hits filed as inhibitors; 300,000 compounds, 1.8% hits; AID 540276; calls by dose curve; tested in HEK293 cells; also: potency is read from the fitted curve at half-maximal effect
# HCMV antiviral: human cytomegalovirus inhibition. 410,000 compounds, 4.5% hits. activity change, negative = inhibition, % at 57.5 µM. HFF cells, HCMV-luciferase reporter, 72 h; active compounds read low; in the data active = activity change below about -60%; inconclusive = no clear call, values can overlap the other calls; inactive = above about -39%
#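 Two-dose cell screen: HFF monolayers treated with compounds and infected with luciferase-expressing HCMV at 1 PFU/cell, 72 h at 37C, then lysed for luciferase measurement.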
# LASV entry inh: Lassa virus entry inhibition; Potency, µM (doses to about 37.9 µM), for inactives: at the highest dose activity change, negative = inhibition, actives largely listed as inhibitors; 300,000 compounds, 1.2% hits; Lassa virus pseudotype entry inhibition, cell reporter; calls by dose curve; tested in HEK293 cells; also: potency is read from the fitted curve at half-maximal effect; nearly all actives have a fitted effect of over 50% in size
# HCV inhibitor: blocks hepatitis C virus; 340,000 compounds, 3.4% hits; Huh7.5.1 HCVcc-Cre infection, luciferase reporter, 44 h; Potency, µM (highest dose often 41.8 µM), for the others: at the highest dose activity change, negative = inhibition, most hits filed as inhibitors; active = well fitted inhibition curve with a large enough effect; inconclusive = small, poorly fitted or top-dose-only effect, or another doubt; inactive = no such curve, though single readings can be large or run the other way; also: potency is read from the fitted curve at half-maximal effect
#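 A cell-based infection assay in which seeded cells (1,000 per well) receive test compound after 4 h, are inoculated with HCVcc-Cre at approximately 0.5 moi, and are incubated 44 h before luminescence detection.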
# VACV Venus inh: inhibitors of vaccinia virus (Venus reporter); Vaccinia virus Venus reporter expression, fluorescence; Potency, µM (doses to about 36.5 µM), for the others: at the top dose activity change, negative = inhibition, most hits filed as inhibitors; 330,000 compounds, 0.46% hits; calls by dose curve; tested in A549 cells; also: potency is read from the fitted curve at half-maximal effect; nearly all actives have a fitted effect of over 30% in size
# An asterisk follows results filed as active; i = inactive; u = inconclusive; x = no result given; ! = not active in a repeat; [ ] = another dose, or the depositor's remark. Most compounds without a hit are left out; they make up all but 7.8% or so of the library. % is scaled to controls: 0 for no effect and ±100 for the full control effect.
SMILES,Vaccinia mCherry,Marburg entry inh,HCMV antiviral,LASV entry inh,HCV inhibitor,VACV Venus inh
COc1ccc(-c2cc(=O)oc3c(C)c(OC(C)C(=O)Nc4ccc(CN5CCOCC5)cc4)ccc23)cc1 (stereo unspecified),x,x,u,x,12.6µM*,x
CCOC(=O)C(Oc1ccc2c(-c3ccccc3)cc(=O)oc2c1C)c1ccccc1 (stereo unspecified),-0.4%,-8.1%,-8.1,u,u,3.1%
COc1ccc(/C=N/Nc2cc(C)nc3ccccc23)cc1,u,u,-103.7*,u,u,u
c1ccc(-c2oc3ncnc(NCCCN4CCOCC4)c3c2-c2ccccc2)cc1,x,u,-19.9,-1.1%,5.62µM*,x
CCOc1ccc(NC(=O)c2ccccc2NC(=O)CNC2CCCC(C)C2C)cc1 (stereo unspecified),x,x,-65.6*,x,-13.5%,x
O=c1c(-c2nc3ccccc3s2)cccn1Cc1ccc(Cl)c(Cl)c1,x,0.5%,-63.0*,4.3%,u,x
COc1ccc2[nH]cc(C(=O)CN(C)C)c2c1,-0.8%,x,39.0,x,1.3%,7.9%
NCCC[C@@H](N)C(=O)O,i,x,x,x,x,-13.2%
Cc1nnc(N/N=C/c2cc(C)n(-c3ccc(F)cc3)c2C)n1N,u,14.6µM*,35.0,7.08µM*,u,u
O=C(c1cnn2c(C(F)F)cc(C3CC3)nc12)N1CCc2ccccc2C1,x,u,19.3,u,8.91µM*,-23.8%
COCCNC(=O)C1CCCN(Cc2ccc(C#N)cc2)CC1 (stereo unspecified),12.6%,x,-24.0,x,x,-0.7%
O=C(O)c1ccc(N/N=C/c2cc3c(cc2[N+](=O)[O-])OCO3)cc1,-20.6%,u,u,12.7%[46.1 µM],19.5%,-14.2%
COC(=O)[C@H]1[C@H](CO)[C@H]2Cn3c(cccc3=O)[C@@H]1N2C(=O)c1ccccn1,x,x,-22.3,x,x,x
COc1ccc(C2c3ccc4ccccc4c3Oc3ncn(CCCO)c(=N)c32)cc1OC (stereo unspecified),-6.1%[7.34 µM],u,-33.6,u,12.6µM*,-24.1%[7.34 µM]
COc1ccc(C2c3ccc4ccccc4c3Oc3ncn(CCO)c(=N)c32)cc1 (stereo unspecified),-11.2%,u,x,8.91µM*,u,-24.7%
COc1cccc(-c2cc(C(=O)Nc3ccncc3)c3ccccc3n2)c1,-11.8%,u,3.0,-12.9%,u,-18.3%
O=[N+]([O-])c1ccccc1Nc1c2ccccc2nc2ccccc12,u,u,-61.8*,u,u,-13.9%
CCOC(=O)c1sc2nc(N3CCOCC3)c3c(c2c1N)CCN(Cc1ccccc1)C3,u,u,-30.9,16.4µM*,-5.4%,u
O=C(NC1CCCC1)c1ccc2nc(-c3ccco3)c(-c3ccco3)nc2c1,-15.5%,u,x,-20.9%,u,-23.7%
CC(=O)/C=C/c1ccc2ccccc2n1,x,u,-83.7*,u,u,u
O=C(Nc1ccc2c(c1)CCC2)C1CCN(c2c3c(nc4ncnn24)CCC3)CC1,x,u,-101.0*,u,4.47µM*,x
CCOc1ccc(-n2nc3ccc(NC(=O)c4ccc5c(c4)OCCO5)cc3n2)cc1,-12.8%,u,-70.6*,u,6.31µM*,-11.8%
CN(C(=O)COC(=O)c1nc(Cl)c(Cl)c(Cl)c1Cl)C1CCS(=O)(=O)C1 (stereo unspecified),-17.9%,u,-98.9*,5.62µM*,10µM*,-21.6%
OC1(c2ccc3c(c2)CN(Cc2ccco2)CCO3)CCN(c2ccccc2F)CC1,-13.0%,x,x,x,x,-9.4%
CC(=O)c1ccc(C(=O)N2CCCC(c3nc(SCc4ccccn4)ncc3C)C2)cc1 (stereo unspecified),-29.3%,x,x,x,x,-19.6%
SMILES,Vaccinia mCherry,Marburg entry inh,HCMV antiviral,LASV entry inh,HCV inhibitor,VACV Venus inh
CC(=O)Oc1ccc(C2=Cc3ccc(OC(C)=O)cc3OC2C)cc1 (stereo unspecified),10µM*,u,u,6.31µM*,u,-16.2%
CCc1ccc(-c2nc3cc(NC(=O)c4cc5ccccc5cc4OC)ccc3o2)cc1,-22.2%,x,-17.9,24.8%[46.1 µM],x,-10.2%
CC[C@H]1OC(c2ccccc2)[C@H](C)[C@H]2O[C@@H]2[C@@H]1C(=O)OC (stereo partly specified),x,-5.4%[14.2 µM],x,x,x,x
COc1ccc(/C=N/NC(=O)c2ccn[nH]2)cc1COc1ccc([N+](=O)[O-])c(C)c1,i,-16.4%,u,u,-10.1%,-15.1%
CCN1[C@H](C(=O)OC)[C@@H](CO)[C@@H]2Cn3c(ccc(Br)c3=O)[C@@H]21,x,x,19.9,x,x,x
Cc1ccc(NC(=O)CN2C(=O)CCc3cc(S(=O)(=O)N4CCOCC4)ccc32)cc1N(C)C,-9.4%,x,10.8,-1.4%[46.1 µM],x,0.2%
Cc1ccc(-c2csc3ncnc(NCCN4CCOCC4)c23)cc1,-22.9%,11.2µM*,-70.3*,u,u,-17.9%
CC(=O)N1CCCc2cc(S(=O)(=O)N(C)CC(=O)Nc3ccc(Cl)cc3C)ccc21,-1.9%,x,-22.4,-17.1%[46.1 µM],x,-23.1%
Cc1sc(NC(=O)c2cc(-c3ccc(Cl)cc3)nc3ccccc23)c(C(N)=O)c1C,x,u,-33.9,u,u,-20.5%
CCC[C@H]1[C@@H](NC(=O)Nc2ccc(C)cc2)CC[C@@]23CCCN2C(=O)CCC[C@@H]13,x,x,40.3,x,x,x
CS(=O)(=O)N1CCc2cc(C(=O)Nc3ccc(Cl)c(C(F)(F)F)c3)ccc21,-23.6%,u,-70.7*,u,x,-15.0%
C/C(=N\NC(=O)c1ccccc1)c1ccc(NC(=O)C(F)(F)F)cc1,x,0.3%[46.1 µM],x,x,x,x
O=C(COc1ccc(Br)cc1CO)Nc1ccc(F)cc1,-17.2%[1.46 µM],1.1%,-1.6,8.7%,u,-20.4%
Cc1ccc(C(=O)NC2=NCCS2)cc1,x,-1.1%,93.6,x,x,x
N#Cc1nc(Cc2cccc3ccccc23)oc1NCCN1CCCCC1,x,-27.9%,-18.5,-0.4%,11.2µM*,x
COc1cccc(NC(=O)N2CC(=O)N3[C@@H](CO)[C@@H](c4ccc(Br)cc4)[C@@H]3C2)c1,x,x,-9.8,x,x,x
COc1cc(CN2CCC3(CC2)CC3C(=O)Nc2ccc3sc(C)nc3c2)ccc1F (stereo unspecified),-1.1%,x,x,x,x,-0.8%
COc1ccc(-c2nc(CSCC(=O)N3CCN(c4ccccc4)CC3)c(C)o2)cc1,u,-0.4%[46.1 µM],-64.8*,-7.4%[46.1 µM],x,u
CC1CCN(c2ccccc2NC(=O)c2ccc(C#N)cc2F)CC1,-6.2%,-1.0%[46.1 µM],-26.5,28.4%[46.1 µM],10µM*,-11.8%
OCC1OC(n2cnc3c(NCc4ccco4)ncnc32)C(O)C1O (stereo unspecified),u,u,-80.6*,4.47µM*,u,u
COc1ccc(CN(C)c2ccc(S(=O)(=O)N3CCN(C)CC3)cc2[N+](=O)[O-])cc1OC,-4.6%,u,-85.9*,u,0.562µM*,-16.4%
COC(=O)[C@@]12C[C@@H](CC(=O)NCc3cccc4ccccc34)C(=O)N(Cc3ccco3)C1=CCC(C)(C)C2,u,x,29.7,x,x,u
O=[N+]([O-])c1ccc(Cl)c(/C=N/Nc2nc(N3CCOCC3)nc(N3CCOCC3)n2)c1,x,0.0517µM*,19.0,-12.7%,u,x
O=C1C[C@H](c2ccccc2)[C@@H](c2ccc(Br)cc2)O1,x,-17.0%[14.2 µM],x,x,x,x

# Bioassay records: PubChem, National Center for Advancing Translational Sciences (NCATS)
